# Experimental data as given in PubChem BioAssay (NCI).
# About 79,000 compounds went through this panel and 15% of them were active in at least one assay; those are over-represented in the sample as a whole. A number with no mark means an inactive call. The source made the active and inactive calls. Rule as the data show it: active = growth inhibition above about 70%; inactive = the rest.
# Tests used:
# [1] = NCI Yeast Anticancer Drug Screen. Data for the rad50 strain (AID 155);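 also: 0% = growth of vehicle-only cultures of the same strain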; settings: S. cerevisiae rad50 strain growth inhibition; at 50.0 µM; hits give high values
# Summary of the method: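 Compounds were tested on a yeast strain with an engineered DNA damage repair alteration; the reported value is growth inhibition normalised to vehicle treatment.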
# [2] = NCI Yeast Anticancer Drug Screen. Data for the mec2-1 strain (AID 157); settings: S. cerevisiae mec2-1 strain, at 50.0 µM, hits give high values
# Summary of the method: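 Each compound was tested on mec2-1 yeast, a strain altered in DNA damage repair or cell cycle control. Growth inhibition is reported relative to vehicle.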
# [3] = NCI Yeast Anticancer Drug Screen. Data for the sgs1 mgt1 strain (AID 161);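 also: 0% = growth of cultures given vehicle only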; settings: S. cerevisiae sgs1 mgt1 strain, at 50.0 µM, hits give high values
# Summary of the method: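 Genetically altered yeast, compound exposure, growth inhibition relative to vehicle.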
# [4] = NCI Yeast Anticancer Drug Screen. Data for the cln2 rad14 strain (AID 165);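 also: 0% = growth equal to vehicle treated cultures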; settings: S. cerevisiae cln2 rad14 strain, at 50.0 µM, hits give high values
# Summary of the method: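 Test compounds were added to cln2 rad14 yeast cultures; inhibition of growth was then determined by comparison with vehicle treatment.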
# [5] = NCI Yeast Anticancer Drug Screen. Data for the bub3 strain (AID 167); settings: S. cerevisiae bub3 mutant strain, at 50.0 µM, hits give high values
# Summary of the method: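 Growth of a checkpoint-deficient yeast mutant is measured after compound exposure. Values represent inhibition relative to vehicle.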
# [6] = NCI Yeast Anticancer Drug Screen. Data for the mlh1 rad18 strain (AID 175); settings: S. cerevisiae mlh1 rad18 strain growth inhibition; at 50.0 µM; hits give high values
# Summary of the method: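 Inhibition values reflect reduced growth of mutant yeast versus vehicle-treated controls following compound exposure; the mutations affect DNA damage repair.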
SMILES,growth inhibition [1],growth inhibition [2],growth inhibition [3],growth inhibition [4],growth inhibition [5],growth inhibition [6]
CN(C)c1ccc(/C=C/c2nc3ccc(Cl)cc3[nH]2)cc1,-5.55%,0.1%,-1.9%,5.75%,-8.2%,-14.1%
NC(=S)N/N=C/c1ccc(F)cn1,22.9%,58.4%,-1.5%,-63.9%,-5.4%,11.9%
CC(C)OC(=O)c1ccc(NCC2=CC(=O)C=CC2=O)cc1,39.1%,79.2% (active),63.5%,57.1%,46.1%,88.2% (active)
COc1ccc(/C=N/N2CN(C(C)C(=O)O)C(C)(O)N=C2N)cc1OC (configuration not stated),-14.2%,-33.8%,-20.7%,-8.95%,-25.6%,-50.8%
Cn1c(O)c(C=Nc2ccccc2Cl)c(=O)n(C)c1=O,-11.1%,-4.65%,-9.7%,-38.6%,0.55%,-28.4%
Cc1nn(C(=O)c2ccccn2)c(-c2ccccc2)c1N=Nc1ccc(S(=O)(=O)Nc2ncccn2)cc1,26.4%,-6%,17.9%,12.5%,1.5%,40.4%
ClCCCCOC1CCCCO1 (configuration not stated),-4.6%,5.35%,4.9%,2.7%,-12.7%,-29.8%
N=C(N)SCc1ccc(Cl)cc1Cl (tested in a mixture with another compound),34.1%,12.3%,6.35%,3.05%,7.9%,26.4%
O=C(NCCN1CCCCC1)c1ccc(Br)cc1,-15.2%,-16.4%,-12.6%,-6%,-18.9%,-47.1%
COc1ccc(-c2cc(-c3cc(C)cc(Br)c3O)no2)cc1,-6.55%,-13.3%,-10.8%,-3.2%,-4.4%,14.3%
ClCCOCc1ccc(Cl)cc1Cl,24.6%,8.9%,8.4%,0.7%,-3.7%,19.9%
COc1ccc(C=Nc2ccc3c(c2)OCO3)cc1Br,16.9%,16.9%,11.7%,14.6%,9.4%,19.2%
Cc1cc(C)n2ncnc2n1,16.9%,-22.6%,7.9%,4.15%,-5.15%,5.35%
CCCOC(=O)CCCCC(=O)OCCC,11.6%,17.9%,-8.65%,-4%,0.85%,11.9%
CC(=O)Nc1cccc(O)c1,18.4%,5.3%,25.1%,-13.8%,-8.7%,22.6%
CCn1c(=O)c2[nH]c(-n3c(Cl)nc4c3c(=O)n(CC)c(=O)n4CC)nc2n(CC)c1=O,31.1%,2.8%,2.9%,14.2%,-0.5%,21.4%
COc1cc(C(C#N)NNc2nc(C)cc(=O)[nH]2)cc(OC)c1OC (configuration not stated),-25.6%,-2.75%,-31.1%,-5.35%,-23.9%,-12.9%
CC(C)(C)NCC(CN1CCOCC1)C(=O)c1ccccc1 (configuration not stated),48.5%,70.1% (active),57%,52.6%,74.2% (active),90.2% (active)
CC(Br)C(=O)c1ccc2ncccc2c1 (configuration not stated),5.15%,-24.8%,-7.6%,-1.45%,12.8%,12.8%
CCOC(=O)CC(NC(=O)CC(N)C(=O)O)C(=O)OCC (configuration not stated),7.15%,3%,-2.7%,-1.25%,-0.3%,-3.25%
CCNC(=O)NCCN1CCOCC1,-3.55%,-8%,-3.1%,-75%,7.05%,-2%

SMILES,growth inhibition [1],growth inhibition [2],growth inhibition [3],growth inhibition [4],growth inhibition [5],growth inhibition [6]
c1ccc(C2=NOCC3(c4ccccc4)OC23)cc1 (configuration not stated),7.85%,11.8%,20.7%,-14.8%,14.2%,11.3%
COC(=O)C1=C(C)N(NC(N)=O)C2(N)N(NC(N)=O)C(C)=C(C(=O)OC)C12C#N (configuration not stated),-23.5%,-11.6%,-44.6%,5.8%,2.55%,-16.4%
O=C1CC2(CCCCC2)C(=O)N1c1cc([N+](=O)[O-])ccn1,25.4%,14.7%,0.8%,17.6%,10%,19.8%
COc1ccc(C2OCCC(C)O2)cc1OC (configuration not stated),-14.6%,-12.8%,-19.7%,-48.8%,-33.5%,-14.8%
Cn1cnc([N+](=O)[O-])c1SC1=NCCS1,7.8%,-1.4%,10.2%,25.3%,22.9%,-7.5%
CN(C)c1ccc(-c2cc(C(=O)O)c3cc(I)ccc3n2)c(Cl)c1,45.9%,30.6%,36.5%,51.4%,46.1%,35.8%
N#Cc1c(-c2ccccc2)cc(-c2ccccc2)n(C2OCC(O)C(O)C2O)c1=S (configuration not stated),5.1%,30.6%,31.5%,-7.45%,3.15%,-0.05%
NC(=O)/C(=N/O)c1ccccc1,-1.85%,13.2%,1.7%,1.25%,-1.2%,-7.6%
O=C1NC2C1C1c3ccccc3C2C12CC2 (configuration not stated),-11.1%,-7.95%,-13.6%,-11.8%,13.1%,-1.85%
Cc1n[nH]c(=S)n1NC=O,-12.3%,-6.3%,-4.7%,-20.2%,-4.95%,-15.8%
CC(=O)OCC1OC(n2cnc(C(N)=S)c2N)C(OC(C)=O)C1OC(C)=O (configuration not stated),2.3%,15.8%,11.4%,-10.4%,-2.35%,21.2%
CC(CS(C)(=O)=O)S(=O)(=O)O (configuration not stated),-6.25%,-20.4%,-1.35%,-0.3%,-14.7%,-5.85%
c1ccc(SC2(Sc3ccccc3)CCCC2)cc1,-9.15%,-22.1%,-12.2%,-0.5%,-24.6%,-17.4%
O=C(C[n+]1ccnc2ccccc21)c1ccc(Br)cc1,15.7%,-3.05%,2%,6.45%,-6.6%,13%
CC(C)=CCCC(C)(O)C1CC=C(C)CC1 (configuration not stated),0.5%,-18.8%,-2.6%,3.05%,-13.9%,-7.65%
COc1ccc(C(c2cc3c(cc2O)OCO3)N2CCN(C(c3ccc(OC)cc3)c3cc4c(cc3O)OCO4)CC2)cc1 (configuration not stated),17.1%,0%,5.05%,15.1%,-1.65%,19.8%
Cn1c(=O)c2c(nc(NCCNc3nc4c(c(=O)n(C)c(=O)n4C)n3C)n2C)n(C)c1=O,1.85%,-3.35%,-46.2%,-25.1%,-20.8%,-31.7%
COC(=O)C(C)CC(C)C(=O)OC (configuration not stated),19.6%,-15.8%,17.6%,12.7%,-2.95%,16.4%
CCN(CC)N=Nc1ccc(S(N)(=O)=O)cc1,8.25%,12.6%,16.1%,38%,-5.1%,14.6%
COc1cc2c(cc1O)C(Cc1ccccc1)N(C)CC2O (configuration not stated),-12.6%,-4.7%,-4%,-5.7%,-7.55%,0%
Oc1c(Br)cc(CN(Cc2cc(Br)c(O)c(Br)c2)C2CCCCC2)cc1Br,-2.75%,-6.5%,-21.3%,-15.7%,-23.1%,5.4%
